NSD2 inh: inhibitors of human histone methyltransferase NSD2; O96028; NSD2 peptide methylation, AlphaScreen, 120 min; inhibition, % at 12.5 µM; actives 0.54% (n = 310,000); in the data active means inhibition above about 50%
PglD DTNB: blocks C. jejuni PglD acetyltransferase activity; actives 0.098% (n = 360,000); purified PglD enzyme, DTNB colorimetric CoA detection; inhibition, % at 12.5 µM; in the data active means inhibition above about 16%, passing the limit was not always enough; inconclusive means no clear call, values can overlap the other calls
F508del corr: correctors of CFTR F508del function in bronchial epithelial cells | AID 720511 | CFBE cells, YFP halide quenching; stimulated with forskolin plus potentiator P3; % fluorescence drop versus neutral controls | actives 0.36% (n = 350,000) | activity (quench increase), % at 7.58 µM;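 active means mean added fluorescence quench of at least 8% versus neutral control, with both replicates also reaching 8%; inconclusive means only one of the mean or replicate conditions met; inactive means mean below 8% and not both replicates reaching 8%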;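 further: cells transiently co-express mutant CFTR-F508del with the halide-sensitive YFP; corrector assay measuring rescue of mutant channel to the surface after 24 h compound exposure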
ALR inh: blocks human ALR sulfhydryl oxidase activity. actives 3.8% (n = 290,000). purified ALR, DTT oxidation, H2O2 HRP-luminol luminescence. inhibition, % (test concentration not listed). P55789;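 active means mean replicate inhibition above about 79%, with every replicate also reaching it, limit read from the data; inconclusive means only one of the two criteria met; inactive means mean below limit and not every replicate reaching it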
Target sequence (P55789 whole entry, looked up): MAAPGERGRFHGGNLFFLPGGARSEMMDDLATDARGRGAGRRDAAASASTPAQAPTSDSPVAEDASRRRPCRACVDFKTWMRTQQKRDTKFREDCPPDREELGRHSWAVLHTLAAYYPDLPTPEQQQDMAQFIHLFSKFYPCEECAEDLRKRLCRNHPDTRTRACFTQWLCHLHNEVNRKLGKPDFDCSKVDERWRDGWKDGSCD
Casp6 inh: blocks human caspase-6 cleavage activity; P55212; purified caspase-6, Z-VEID-R110 cleavage fluorescence; inhibition, % at 12.5 µM; actives 0.53% (n = 350,000); AID 686996;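 active means mean inhibition across replicates at least about 35%, with every replicate also reaching that limit, limit read from the data; inconclusive means only one of the two criteria met; inactive means neither criterion met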;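 further: 0% = median of neutral control wells and 100% = no fluorescence left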
Target sequence (P55212 24-179 limits assumed): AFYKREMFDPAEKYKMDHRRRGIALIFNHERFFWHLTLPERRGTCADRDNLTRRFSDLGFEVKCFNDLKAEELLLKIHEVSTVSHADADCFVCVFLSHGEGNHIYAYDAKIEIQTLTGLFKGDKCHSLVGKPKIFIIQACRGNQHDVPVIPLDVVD
Target sequence (P55212 194-293 limits assumed): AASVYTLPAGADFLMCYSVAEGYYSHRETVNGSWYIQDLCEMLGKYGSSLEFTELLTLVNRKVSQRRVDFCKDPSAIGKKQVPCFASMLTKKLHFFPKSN
Env fusion inh: inhibitors of HIV Env-mediated cell fusion; HeLa-JRFL Env/CEM21 cell fusion, luciferase; inhibition, % at 12.3 µM; actives 1.1% (n = 360,000); AID 651610;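 active means mean replicate inhibition score of at least 50 and every replicate individually at or above 50; inconclusive means only one of the two criteria met; inactive means mean below 50 and not all replicates reaching 50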;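 further: 0% = plate neutral controls and 100% = maraviroc near 300 nM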
An asterisk follows results filed as active; u = inconclusive; x = no result given; [ ] = another dose, or the depositor's remark. The list is not random: actives were taken first. Their share in the collection is about 4.1%.

SMILES	NSD2 inh	PglD DTNB	F508del corr	ALR inh	Casp6 inh	Env fusion inh
C[C@@H](NC(=O)C[C@H]1C=C[C@@H](NC(=O)CN2CCOCC2)[C@H](CO)O1)c1ccccc1	x	2	1	x	-3	1[16.7 µM]
COCC(=O)N1C[C@H](C)[C@H](OC)CN(C)C(=O)c2cc(NC(=O)c3cnccn3)ccc2OC[C@H]1C	x	1	5	x	-4	x
COCC(=O)Nc1ccc2c(c1)C(=O)N(C)C[C@H](OC)[C@@H](C)CN(Cc1ccncc1)[C@@H](C)CO2	x	0	0	x	1	10[16.7 µM]
O=C(C[C@@H]1CC[C@H]2[C@@H](COC[C@@H](O)CN2Cc2cccc(C(F)(F)F)c2)O1)NCc1ccc(F)cc1	x	-2	-1	x	-2	x
C[C@@H]1CN([C@@H](C)CO)C(=O)Cc2cc(NC(=O)c3ccncc3)ccc2O[C@H]1CN(C)Cc1ccc(Cl)c(Cl)c1	x	4	-2	x	-2	73*[16.7 µM]
COc1cc(/C=C2/SC(=S)N(c3c(C)n(C)n(-c4ccccc4)c3=O)C2=O)ccc1O	47	x	5	90*	1	-18
Cc1cccn2cc(-c3c[nH]c4ccccc34)nc12	5	-4	-6	98*	0	-58
Oc1ccc2c(c1)oc1cc(O)ccc12	x	4	x	99*	x	-114
Nc1ccccc1OCCOCCOc1ccccc1N	-5	-1	x	98*	x	-60
O=C(CSc1nccc(=O)[nH]1)NCc1ccco1	x	-1	-1	0	42*	-3
CN(C)c1ccc(N=Nc2ccc(S(=O)(=O)O)cc2)c2ccccc12	32	-2	x	99*	x	-16
Nc1ncc(Br)cc1S(=O)(=O)NCCC(=O)N1CCN(c2ccccc2)CC1	4	-10	3	96*	-4	12
COc1cccc(C2c3[nH]c4ccccc4c3C[C@H]3C(=O)N(c4ccccc4C(=O)N4CCCC4C(=O)O)C(=O)N23)c1 (stereo not given in full)	x	4	-1	97*	0	x
C[n+]1ccc(/C=C/c2c[nH]c3ccc(F)cc23)cc1	x	-12	4	31	-23	59*
CC1(C)CC(=O)C2=C(C1)Nc1cc3c(cc1C2c1ccc(F)cc1)OCO3 (stereo not given)	x	3	x	98*	x	15
CCC(=O)N1CC2(C1)[C@H](c1ccccc1)[C@H](CO)N2Cc1cccc(Cl)c1	x	x	7	x	-1	x
CN(C)C(=O)c1c(-c2ccccc2)oc2ccc(O)cc12	-2	2	x	98*	x	x
C/C=C/c1ccc([C@H]2[C@@H](CO)N(C(=O)CC)C23CN(C(=O)c2ccccc2)C3)cc1	x	x	0	x	-1	x
O=C(CC(NCCc1ccccc1)C(=O)O)Nc1ccc(O)cc1 (stereo not given)	-1	x	x	91*	x	-29
COc1ccc2c3c([nH]c2c1)[C@@H](CO)N(C)CC31CN(C(=O)c2ccccn2)C1	x	x	-1	x	x	x
Oc1cc(O)cc(/C=C/c2ccc(O)c(O)c2)c1	x	0	-1	99*	28	-8
COc1ccc(NC(=O)C#Cc2ccccc2)cc1	-3	6	-6	6	8	-39
O=C(C1CC1)N1CC(=O)N2[C@H](CO)[C@H](c3ccc(-c4ccccc4F)cc3)[C@H]2C1	x	x	0	x	3	x
C[C@H]1CN([C@@H](C)CO)C(=O)c2cccc(NS(=O)(=O)c3ccc(Cl)cc3)c2O[C@H]1CN(C)Cc1ccc(Cl)c(Cl)c1	x	2	-2	x	x	-29[16.7 µM]
COc1ccc2c3c(n(C)c2c1)[C@@H](CO)N(C(=O)Nc1ccc(F)cc1)CC31CCN(S(=O)(=O)c2cccc(F)c2)CC1	x	x	4	x	3	16[16.7 µM]
SMILES	NSD2 inh	PglD DTNB	F508del corr	ALR inh	Casp6 inh	Env fusion inh
COc1ccc2c3c([nH]c2c1)[C@H](CO)N(C(=O)c1cnccn1)CC31CCN(C(=O)c2cnccn2)CC1	x	x	-1	x	x	x
C[C@H]1CCCCO[C@H](CN(C)Cc2ccc(C(F)(F)F)cc2)[C@@H](C)CN([C@@H](C)CO)C(=O)c2cc(NC(=O)Nc3ccc(F)cc3)ccc2O1	x	-6	0	x	1	58*[16.7 µM]
COc1ccccc1S(=O)(=O)N[C@@H]1C=C[C@@H](CC(=O)N2CCOCC2)O[C@H]1CO	x	6	1	x	53*	-13[16.7 µM]
C=CCn1c(SCC(=O)Nc2ccc(F)cc2F)nc2c([nH]c3ccccc32)c1=O	-1	1	2	0	0	13
Cc1ccc(-c2nc(CSc3nc4ccccc4c(=O)n3CCO)cs2)cc1	-2	x	x	98*	1	-3
Cc1noc(C)c1NC(=O)Nc1ccc2c(c1)CC(=O)N([C@H](C)CO)C[C@H](C)[C@@H](CN(C)C(=O)Nc1cccc3ccccc13)O2	x	x	-3	x	x	2[16.7 µM]
N#C[C@@H]1[C@H](c2ccc(-c3cccc(F)c3)cc2)[C@H](CO)N1C(=O)NC1CCCC1	x	0	8.6*	x	1	65*[16.7 µM]
CCC(=O)N1[C@@H](CO)[C@H](c2ccccc2)[C@@H]1CNC(=O)CN1CCOCC1	x	-1	-4	x	0	x
Cc1c(Cc2ccccc2)c(=O)oc2cc(O)cc(O)c12	-10	x	1	78*	8	2
C[C@H](CO)N1C[C@H](C)[C@@H](CN(C)CC2CCCC2)Oc2ncc(C#Cc3ccccn3)cc2C1=O	x	x	1	x	x	x
Clc1cc(NCc2cccs2)ccc1N1CCOCC1	4	4	x	97*	x	-22
CC(C)(CNC(=O)c1cccc(S(=O)(=O)N2CCCCC2)c1)N1CCOCC1	x	1	x	x	2	63*
C=CCCC(=O)Nc1nc(C)c(-c2csc(Nc3cc(OC)ccc3OC)n2)s1	x	-3	8.8*	-17	x	-178
O=C(c1cccnc1)N1CC(=O)N2[C@H](C1)[C@@H](c1ccc(/C=C/c3ccccc3)cc1)[C@@H]2CO	x	x	-4	x	-1	x
Cc1noc(C)c1S(=O)(=O)Nc1ccc2c(c1)C(=O)N([C@@H](C)CO)C[C@@H](C)[C@@H](CN(C)Cc1ccc(Cl)c(Cl)c1)OCCCC[C@@H](C)O2	x	1	-3	x	0	-3[16.7 µM]
C[C@H](CO)N1C[C@H](C)[C@H](CN(C)Cc2ccccc2F)Oc2cc(C3=CCCCC3)ccc2S1(=O)=O	x	-7	0	x	0	19[16.7 µM]
CN(C)CCNc1ccc2ncn3c4ccc(O)cc4c(=O)c1c23	21	x	21*	x	25	50
Cc1ccc(S(=O)(=O)NNc2ccccc2)c(C)c1	0	5	x	100*	0	-3
Cc1ccc(/C=C(\CCC(=O)O)c2nc3ccccc3s2)cc1[N+](=O)[O-]	0	5	-1	13	11	x
COc1ccc(-c2nn[nH]n2)cc1OC	0	7	x	12	x	x

Compound activity (PubChem)
